Assay results published in the supplement of paper PMC12636033.
± gives the standard deviation of the averaged measurements. Over roughly 33,000 sequences, “E-score (rank enrichment, -0.5 to 0.5)” has its median near -0.0068; the highest 2% begin near 0.24. The full list was thinned out, with the highest values kept by preference.

system: muMax20 (Max(13-93) K31hArg/K57hArg, M65Nle); test: PBM 8-mer E-score (E-score (rank enrichment, -0.5 to 0.5)); higher = stronger preferential binding
Protocol: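 Protein binding microarray (universal PBM chip covering all 10-mers in fixed probe flanks) with chemically synthesized human Max(13-93) bHLH-LZ analogs (not full-length Max) bearing noncanonical residues (hArg, Tha, Aib, Nle at 65) and aromatic Cys staples. Read-out per 8-mer (and its reverse complement): E-score (rank-based enrichment, -0.5 to 0.5) and Z-score of median probe intensity.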

| Sequence | PBM 8-mer E-score |
| --- | --- |
| AGCACGTG | 0.436 ± 0.07 |
| GGTTATAA | 0.145 ± 0.068 |
| AGTGTGAA | 0.254 ± 0.011 |
| ACAAAGAT | 0.137 ± 0.027 |
| ATTGAGAC | -0.0808 ± 0.13 |
| CTATCAGC | 0.0217 ± 0.00023 |
| TAACTTGA | 0.033 ± 0.066 |
| CGCTCTCC | -0.192 ± 0.091 |
| TAACGTGA | 0.101 ± 0.052 |
| ATTCGCTA | 0.0997 ± 0.028 |
| CTACATTC | 0.0325 ± 0.15 |
| GCATAATA | 0.239 ± 0.0054 |
| GCCTACGC | -0.109 ± 0.09 |
| GATCTATA | -0.0926 ± 0.0098 |
| AGTTGCAC | -0.00822 ± 0.011 |
| CAAGCGCC | -0.192 ± 0.11 |
| ACGAAAAA | 0.181 ± 0.01 |
| AGCTCCTG | -0.171 ± 0.17 |
| CATGTTGA | 0.193 ± 0.044 |
| ACATGCAG | 0.032 ± 0.14 |
| ATACAAAA | 0.305 ± 0.0098 |
| CCATAGAC | -0.0388 ± 0.035 |
| CGCAAGTC | -0.182 ± 0.004 |
| ATCAATTC | 0.172 ± 0.013 |
| CGCGTGAC | 0.268 ± 0.12 |

| Sequence | PBM 8-mer E-score |
| --- | --- |
| ATCTTGAC | 0.00194 ± 0.029 |
| CACGTGGC | 0.442 ± 0.068 |
| TATAATCA | 0.247 ± 0.037 |
| CAAGGTGG | -0.0168 ± 0.088 |
| CTCAGACA | 0.044 ± 0.035 |
| GACGTAAC | 0.0633 ± 0.061 |
| GCCATATA | 0.0868 ± 0.0087 |
| CTATGGTC | -0.125 ± 0.061 |
| AAGAACTC | -0.0481 ± 0.11 |
| AAATAACA | 0.204 ± 0.018 |
| AGCACATG | 0.266 ± 0.049 |
| TAAAAACA | 0.171 ± 0.018 |
| AGACTGGG | -0.147 ± 0.064 |
| ATCGTACA | 0.159 ± 0.048 |
| CTCTAACC | -0.0244 ± 0.061 |
| GGAAATAA | 0.154 ± 0.013 |
| ATATATGC | 0.0936 ± 0.17 |
| CGTCTACA | -0.0683 ± 0.077 |
| CCCGTCTC | -0.0114 ± 0.0032 |
| ATCCTTTG | 0.0245 ± 0.09 |
| GAACCGAA | 0.0388 ± 0.025 |
| GACACTGA | -0.11 ± 0.068 |
| CTCACGGA | -0.205 ± 0.023 |
| AAGTCACA | 0.029 ± 0.056 |
| CCACATGG | 0.255 ± 0.11 |

| Sequence | PBM 8-mer E-score |
| --- | --- |
| ATTTTCAC | -0.00186 ± 0.074 |
| AATATATA | 0.235 ± 0.04 |
| ATATCATA | 0.253 ± 0.14 |
| ATCAAAAA | 0.284 ± 0.035 |
| TACATATA | 0.238 ± 0.022 |
| CCCATGGC | -0.167 ± 0.041 |
| CACGTGAC | 0.459 ± 0.038 |
| TAGATACA | 0.143 ± 0.12 |
| CGGTATGA | -0.017 ± 0.021 |
| GCCTCTCC | 0.0347 ± 0.12 |
| CACGTATC | 0.158 ± 0.0092 |
| GCGTGTCA | 0.149 ± 0.2 |
| AATCCTGA | -0.167 ± 0.053 |
| AAAAAGCT | 0.272 ± 0.099 |
| AATAATCA | 0.08847 ± 8.5e-05 |
| ACCAATTA | 0.247 ± 0.095 |
| GAAGAACA | 0.127 ± 0.031 |
| GCCGACAA | -0.268 ± 0.068 |
| AGTAACAG | 0.142 ± 0.024 |
| AGCAACAA | -0.0639 ± 0.14 |
| GTATAAAA | 0.288 ± 0.072 |
| CCACGTGA | 0.43 ± 0.082 |
| CTGGACTC | -0.0856 ± 0.022 |
| AGGGCGAT | -0.119 ± 0.015 |
| CATAGCAA | 0.209 ± 0.024 |

| Sequence | PBM 8-mer E-score |
| --- | --- |
| AAAGATAC | 0.145 ± 0.05 |
| CCTAATTA | 0.0515 ± 0.15 |
| AAAACTTT | 0.133 ± 0.058 |
| GATATTTA | 0.104 ± 0.032 |
| CATGTATA | 0.228 ± 0.034 |
| ATGTGGCA | 0.0287 ± 0.095 |
| ATGATGTA | 0.171 ± 0.12 |
| AGCCTCAT | 0.0933 ± 0.064 |
| ATTAAATA | 0.2 ± 0.025 |
| AACGGCCC | -0.263 ± 0.018 |
| GCAGCCAC | -0.0591 ± 0.03 |
| AATATTAC | 0.281 ± 0.066 |
| CTAATTAA | 0.0707 ± 0.041 |
| TCATACGA | 0.2 ± 0.064 |
| AAAACATG | 0.279 ± 0.027 |
| CAATTTCG | 0.0689 ± 0.083 |
| AATGCATA | 0.171 ± 0.09 |
| AGGCGGGA | 0.0523 ± 0.011 |
| ATTGTATA | 0.131 ± 0.13 |
| CCAACAGA | -0.00227 ± 0.052 |
| GAACCCAA | -0.136 ± 0.086 |
| ACATATAA | 0.336 ± 0.069 |
| AAATTGAC | -0.0252 ± 0.075 |
| GCAAATCA | -0.0323 ± 0.096 |
| AATAAATC | 0.0155 ± 0.081 |

| Sequence | PBM 8-mer E-score |
| --- | --- |
| ACCTAGCG | -0.048 ± 0.057 |
| AAAACCCC | 0.126 ± 0.077 |
| ACTATGCT | 0.231 ± 0.07 |
| GGAAAAAA | 0.136 ± 0.12 |
| ATTGTAAG | 0.16 ± 0.042 |
| CCCACGCC | -0.00197 ± 0.078 |
| ACTCCAGA | -0.0288 ± 0.033 |
| AAGATACT | 0.117 ± 0.038 |
| AGAAAGAT | 0.061 ± 0.093 |
| ACGTGGAC | 0.27 ± 0.08 |
| ATATTCAA | 0.197 ± 0.0025 |
| GAATACCA | 0.121 ± 0.025 |
| TACGTGAA | 0.144 ± 0.01 |
| GAGCCCTA | -0.14 ± 0.018 |
| CGAGTTTC | 0.112 ± 0.043 |
| AAATCGAG | 0.0488 ± 0.046 |
| CCGGCCCG | -0.259 ± 0.054 |
| ATGTAACA | 0.244 ± 0.057 |
| GCACGTTA | 0.0863 ± 0.14 |
| ATAAGGAT | 0.246 ± 0.039 |
| CTATTAGA | -0.0357 ± 0.074 |
| AAGCTTAG | 0.0465 ± 0.086 |
| GCCCACAC | 0.0523 ± 0.0056 |
| AAAAGGGT | 0.017 ± 0.098 |
| GTTTTGTA | 0.254 ± 0.012 |

| Sequence | PBM 8-mer E-score |
| --- | --- |
| CAGGCTGG | -0.172 ± 0.05 |
| CTGTCACA | 0.00831 ± 0.13 |
| CGAGCCGA | -0.153 ± 0.036 |
| CCGTGATA | -0.0912 ± 0.033 |
| ACAACATG | 0.265 ± 0.008 |
| GATGTTTA | 0.0668 ± 0.12 |
| ACACGTCT | 0.0471 ± 0.065 |
| AGTAGCTC | -0.0686 ± 0.0062 |
| ATGGTAAA | 0.13 ± 0.053 |
| AGCCGTTG | -0.0362 ± 0.068 |
| ACGTATTG | 0.0861 ± 0.067 |
| AAATGTAG | 0.0928 ± 0.084 |
| CAAATATA | 0.162 ± 0.027 |
| CTGTTTAC | 0.106 ± 0.041 |
| ATAATAAT | 0.205 ± 0.05 |
| TGCATGCA | 0.0968 ± 0.12 |
| AACGTGCT | 0.0241 ± 0.0069 |
| ACAATACC | 0.237 ± 0.02 |
| CACATGTG | 0.418 ± 0.015 |
| ATATATTC | 0.201 ± 0.041 |
| ATGTGATA | 0.24 ± 0.12 |
| AGTCGTGC | -0.11 ± 0.024 |
| CGCTTCAC | -0.106 ± 0.011 |
| CCTTGTAG | -0.0398 ± 0.016 |
| CATAAACA | 0.252 ± 0.053 |

| Sequence | PBM 8-mer E-score |
| --- | --- |
| TAAAAAAA | 0.159 ± 0.11 |
| AACATGTG | 0.353 ± 0.042 |
| CTACATAG | 0.138 ± 0.14 |
| CCTCGGTA | -0.295 ± 0.042 |
| GAAACAAA | 0.236 ± 0.039 |
| AGGTACAA | 0.128 ± 0.024 |
| AGGTCCTA | -0.128 ± 0.083 |
| ACACATGG | 0.271 ± 0.06 |
| TTATATAA | 0.274 ± 0.062 |
| GTACATAA | 0.175 ± 0.0024 |
| ACCATGTG | 0.359 ± 0.078 |
| AGCCCAAG | -0.08 ± 0.11 |
| ATGTCACA | 0.131 ± 0.002 |
| CCTTAAGA | 0.0233 ± 0.059 |
| GCACATGC | 0.166 ± 0.06 |
| AAAAACTA | 0.095 ± 0.061 |
| TAGGTTCA | -0.12 ± 0.087 |
| TGTGCACA | 0.221 ± 0.046 |
| AATAATGT | 0.258 ± 0.068 |
| CTGGCCTC | -0.191 ± 0.03 |
| ATCTACAA | 0.126 ± 0.062 |
| ATAGCAAT | 0.1707 ± 0.0013 |
| AGATGCAG | -0.0831 ± 0.013 |
| CCAGGCTA | -0.296 ± 0.027 |
